Test results from the supplement of paper PMC13380429.
Structures can show the parent of a compound that is named as a salt. Unmarked numbers belong to inactive results.

Tested on: Vero E6 infected with SARS-CoV-2
Assay: inhibition of SARS-CoV-2 cytopathic effect; higher = more antiviral protection, active = above 15
Details: 48 h

| Compound | inhibition of SARS-CoV-2 cytopathic effect (1 nM) [%] | inhibition of SARS-CoV-2 cytopathic effect (8.33 nM) [%] | inhibition of SARS-CoV-2 cytopathic effect (100 nM) [%] | inhibition of SARS-CoV-2 cytopathic effect (833.33 nM) [%] | inhibition of SARS-CoV-2 cytopathic effect (10000 nM) |
| --- | --- | --- | --- | --- | --- |
| O=C(/C=C/c1ccc(CN(CCO)CCc2c[nH]c3ccccc23)cc1)NO [dacinostat] | -2.47 | -2.54 | -6.55 | -21.1 | -23.2% |
| Cc1cc(OI)c(C(C)C)cc1-c1cc(C(C)C)c(OI)cc1C [thymol-iodide] | -1.11 | -0.04 | -0.16 | 1.69 | -2.32% |
| Fc1ccc(CN2CCC(Nc3ccc(C(F)(F)F)nn3)CC2)cc1F | 0.35 | 2.13 | 2.17 | 1.38 | -6.9% |
| CCO/N=C(\C(=O)N[C@@H]1C(=O)N2C(C(=O)[O-])=C(Sc3nc(-c4cc[n+](C)cc4)cs3)CS[C@H]12)c1nsc(NP(=O)(O)O)n1 [ceftaroline-fosamil] | 3.38 | 2.02 | 4.54 | 4.34 | 3.55% |
| CCS(=O)(=O)c1ccc2oc(-c3ccc4ccccc4c3)nc2c1 [ezutromid] | 3.38 | 0.67 | -1.92 | 2.64 | 1.18% |
| Cc1ccc(F)c(NC(=O)Nc2ccc(-c3cccc4[nH]nc(N)c34)cc2)c1 [linifanib] | -2.72 | -3.15 | -4.95 | -2.75 | -2.71% |
| CN(C)C(=O)COC(=O)Cc1ccc(OC(=O)c2ccc(NC(=N)N)cc2)cc1 [Camostat mesylate] | 0.94 | -0.39 | -0.94 | 1.08 | -0.11% |
| CCC(=O)NC1CCc2cccc(OC)c2C1 (stereo not given) | 0.92 | 1.4 | 2.16 | 7.57 | 4.57% |
| COc1ccc(COc2cc3oc(=O)c4cc(C(C)O)ccc4c3cc2OC)cc1 (stereo not given) [palomid-529] | 0.28 | -1.83 | 0.02 | -0.05 | 1.22% |
| CCOCC(O)COc1ccc(NC(=O)CC[S+](C)C)cc1 (stereo not given) [suplatast] | 2.01 | -0.4 | -0.49 | 0.97 | 0.31% |
| O=C(CBr)N1CC([N+](=O)[O-])([N+](=O)[O-])C1 | 1.69 | -0.07 | -1.43 | -1.12 | 0.95% |
| CCCCCCCCCCCCCCCCCCN(CCCCCCCCCCCCCCCCCC)CCCN(CCO)CCO [avridine] | -9.9 | -6.98 | -5.76 | -5.17 | -10.1% |
| CC1=C(C(=O)Nc2cc3cn[nH]c3cc2F)C(c2ccc(C(F)(F)F)cc2)CC(=O)N1 (stereo not given) | 1.8 | -1.07 | 1.5 | -0.29 | -5.1% |
| CC(C)n1nccc1-c1ncccc1COc1cccc(O)c1C=O [voxelotor] | -1.1 | -1.17 | -0.23 | 0.27 | 6.93% |
| Cc1cc(C)nc(NS(=O)(=O)c2ccc(NC(=S)NC(=O)COc3ccc(Br)cc3Cl)cc2)n1 | -1.5 | -0.46 | -0.98 | -2.23 | 0.9% |
| COC(=O)N1CC[C@@H]2[C@H]1CCC[C@@]2(O)C#Cc1cccc(C)c1 [mavoglurant] | 0.66 | -0.18 | 2.27 | -1.9 | -0.19% |
| Cc1cccc(C)c1OCC(=O)N[C@@H](Cc1ccccc1)[C@@H](O)C[C@H](Cc1ccccc1)NC(=O)[C@H](C(C)C)N1CCCNC1=O [Lopinavir] | 0.81 | -0.07 | 0.62 | -0.42 | 6.72% |
| CC[C@@H](C)N(C)C(=O)c1cc2ccccc2c(-c2ccccc2Cl)n1 | -0.84 | 0.72 | -0.6 | 2.81 | 2.78% |
| CCn1c(-c2nonc2N)nc2c(C#CC(C)(C)O)ncc(OC[C@H]3CCCNC3)c21 | 2.55 | 4.66 | 3.53 | 5.33 | 4.74% |
| CC1Oc2cc(cnc2N)-c2c(nn(C)c2C#N)CN(C)C(=O)c2ccc(F)cc21 (stereo not given) | -0.41 | 1.22 | 0.495 | -2.23 | 0.255% |

| Compound | inhibition of SARS-CoV-2 cytopathic effect (1 nM) [%] | inhibition of SARS-CoV-2 cytopathic effect (8.33 nM) [%] | inhibition of SARS-CoV-2 cytopathic effect (100 nM) [%] | inhibition of SARS-CoV-2 cytopathic effect (833.33 nM) [%] | inhibition of SARS-CoV-2 cytopathic effect (10000 nM) |
| --- | --- | --- | --- | --- | --- |
| O=C/C=C/c1ccccc1 [cinnamaldehyde] | 1.16 | 2.28 | 1.04 | 3.28 | 5.38% |
| C[N+](C)(C)CC(O)CC(=O)[O-] (stereo not given) [carnitine-(D/L)] | -1.88 | -0.98 | 0.43 | 3.52 | 5.12% |
| N#Cc1cc(CN2CCC(Nc3ncnc4sc(Cl)cc34)CC2)ccc1F | 6.81 | 8.07 | 7.98 | 1.59 | 0.56% |
| NC(=O)[C@H]1CCS[C@@H]2C[C@]3(CCCN3C(=O)Cc3ccc(NC(=O)COc4ccc(Cl)cc4Cl)cc3)C(=O)N12 | 0.49 | 0.01 | 1.37 | 0.74 | -6.32% |
| COc1ccc(C(=O)c2ccccc2)c(O)c1 [oxybenzone] | 0.11 | 2.31 | 0.71 | 0.2 | 0.65% |
| CCc1c(C(=O)NCCc2ccc(N3CCCCC3)cc2)[nH]c2ccc(Cl)cc12 | 1.1 | 2.93 | 4.96 | 2.28 | -2.19% |
| CC(C)COc1ccc(CNC(=O)N(Cc2ccc(F)cc2)C2CCN(C)CC2)cc1 [pimavanserin] | -1.81 | -0.8 | 0.2 | -0.47 | 24% (active) |
| CCOc1cc2ncc(C#N)c(Nc3ccc(F)c(Cl)c3)c2cc1NC(=O)/C=C/CN(C)C [pelitinib] | -2.05 | -5.13 | -7.91 | -5.27 | 2.95% |
| Cc1nnc(C(C)C)n1C1C[C@H]2CC[C@@H](C1)N2CC[C@H](NC(=O)C1CCC(F)(F)CC1)c1ccccc1 (stereo in doubt) [maraviroc] | -2.38 | -1.45 | 1.77 | -0.21 | 2.92% |
| N#C/C(=C\c1ccc(O)c(O)c1)C(=O)NCc1ccccc1 | 5.06 | 3.47 | 7.47 | 0.08 | 5.05% |
| CN1CCN(C(c2ccccc2)c2ccccc2)CC1 [cyclizine] | -1.86 | -1.86 | -1.97 | -0.45 | 0.42% |
| CCCCCCCCCCCCCCCC[N+](C)(C)C [cetrimonium] | 1.02 | -0.39 | 0.2 | -3.96 | -18.4% |
| CO[C@H]1/C=C/O[C@@]2(C)Oc3c(C)c(O)c4c(O)c(cc(O)c4c3C2=O)NC(=O)/C(C)=C\C=C\[C@H](C)[C@H](O)[C@@H](C)[C@@H](O)[C@@H](C)[C@H](OC(C)=O)[C@@H]1C [rifamycin-sv] | 0.74 | 1.12 | 3.4 | 4.53 | 2.73% |
| C[C@@H]1COC(Nc2ccc3ncnc(Nc4ccc(OCc5nccs5)c(Cl)c4)c3c2)=N1 | 2.68 | 1.86 | -0.65 | -3.55 | -4.19% |
| CCN1CCC[C@H]1CNC(=O)c1c(OC)ccc(Br)c1OC [remoxipride] | -2.39 | 2.05 | 0.28 | 0.51 | -1.54% |
| C[C@H](NC(=O)C(C)(C)Oc1ccc(C(F)(F)F)cn1)[C@@H](Cc1ccc(Cl)cc1)c1cccc(C#N)c1 [taranabant] | -0.8 | 0.33 | -2.11 | 1.39 | -5.97% |
| C=C[C@@H]1C[C@]1(NC(=O)[C@@H]1C[C@@H]2CN1C(=O)[C@H](C(C)(C)C)NC(=O)O[C@@H]1C[C@H]1CCCCCc1nc3ccc(OC)cc3nc1O2)C(=O)NS(=O)(=O)C1CC1 [grazoprevir] | -0.59 | -3.18 | -2.52 | 1.78 | 1.23% |
| CCn1c(N)c(C(=O)NC)c(=O)c2ccc(C#C[C@@](C)(O)COC)nc21 | 0.13 | -0.62 | -1.69 | 0.68 | 6.9% |
| CNC(=O)c1nn(C)c2c1C(C)(C)Cc1cnc(Nc3ccc(N4CCN(C)CC4)cc3)nc1-2 | 0.32 | 0.79 | 1.17 | -4.6 | -10.3% |
